Inconclusive results are not listed. Calls of active or inactive are those of the source. The calls were made as follows: active = hit-call score of the fitted dose curve at least 0.9, where 1 is the maximum; inconclusive = response in the unintended direction; inactive = score below 0.9.

The test in a line: ACEA_ER_80hr: ACEA Biosciences xCELLigence Real-Time Cell Analysis on Estrogen Receptor Agonism for Proliferation (AID 2282667). Conditions: T47D proliferation, impedance (xCELLigence), 80 h. The procedure:
ACEA_ER is a cell-based, single-readout assay that uses T47D, a human breast cell line, with measurements taken at 80 hours after chemical dosing in a 96-well plate, although TO2 (mc0.srcf) used a 384-well plate. Differences in plate size can be ignored given data normalization.ACEA_ER_80hr is one of two assay component(s) measured or calculated from the ACEA_ER assay. It is designed to make measurements of real-time cell-growth kinetics, a form of growth reporter, as detected with electrical impedance signals by Real-Time Cell Electrode Sensor (RT-CES) technology.Data from the assay component ACEA_ER_80hr was analyzed into 1 assay endpoint. This assay endpoint, ACEA_ER_80hr_Positive, was analyzed in the positive analysis fitting direction relative to DMSO as the negative control and baseline of activity. Using a type of growth reporter, measures of the cells for gain-of-signal activity can be used to understand the signaling at the pathway-level as they relate to the gene ESR1. Furthermore, this assay endpoint can be referred to as a primary readout, because this assay has produced multiple assay endpoints where this one serves a signaling function. To generalize the intended target to other relatable targets, this assay endpoint is annotated to the nuclear receptor intended target family, where the subfamily is steroidal.
The xCELLigence system Multi-E-Plate stations were used to measure the time-dependent response to chemicals. Each compound was tested in an eight-point, 1:4 serial dilution series starting at a maximum final concentration of 100 uM. A maximum starting concentration of 0.5% DMSO was present in the 100 uM chemical samples and was diluted along with the test article dilution series. The screen was performed in biological duplicate using two separate, 96-well, E-Plates 96 for each dilution series (n = 2). Positive controls (MG132 and E2) and a negative control (assay media) were tested in quadruplicate on each testing plate. […] Reference compounds were tested with 8 concentrations with 1:5 serial dilutions. All screening was carried out by ACEA Biosciences, Inc. (San Diego, CA). T-47D cells purchased from ATCC were maintained in RPMI1640 media supplemented with 10% characterized fetal bovine serum (FBS). […] Cells were then detached and seeded in E-Plates 96 in assay medium. After overnight monitoring of growth once every hour, compounds were added to […] cells and remained in the medium until the end of the experiment. Cellular responses were then recorded once every 5 min for the first 5 h, and once every hour for an additional 100 h.
Consider `COc1cc(C(C)C)c2c(c1)S(=O)(=O)N(COc1cc(=O)n3cccc(OCCN4CCCCC4)c3n1)C2=O`, for which the molecule was classed as inactive.
Regarding `FC(F)(F)COC(OCC(F)(F)F)OCC(F)(F)F`, the call was inactive.
For `NC(=O)NN=Cc1ccc([N+](=O)[O-])o1`, the AC50 (in general, the concentration giving half of the maximal activity seen) was 10.5 µM (active).
Still for that read-out and setting: then `NC(=O)N1c2ccccc2C=Cc2ccccc21`, with 69.5 µM (active).
`FC(F)C(F)(F)COCC1CO1` (stereo not given): the call was inactive.
For `O=C(N[C@H](CO)[C@H](O)c1ccc([N+](=O)[O-])cc1)C(Cl)Cl`, the molecule was classed as inactive.
On the same count and under the same terms, as for `Cn1cc[nH]c1=S`, the entry is “inactive”.
Same read-out and setting: as for `CCCOc1ccc(S(=O)(=O)N2CCN(CC)CC2)cc1-c1nc2c(CC)n(Cc3ccccn3)nc2c(=O)[nH]1`, the entry is “inactive”.
On the same count and under the same terms, then `OC[C@H]1O[C@@H]2O[C@H]3[C@H](O)[C@@H](O)[C@@H](O[C@H]4[C@H](O)[C@@H](O)[C@@H](O[C@H]5[C@H](O)[C@@H](O)[C@@H](O[C@H]6[C@H](O)[C@@H](O)[C@@H](O[C@H]7[C@H](O)[C@@H](O)[C@@H](O[C@H]1[C@H](O)[C@H]2O)O[C@@H]7CO)O[C@@H]6CO)O[C@@H]5CO)O[C@@H]4CO)O[C@@H]3CO`, with “inactive”.
Consider `C[C@@H](Oc1ccc(CNC(=O)c2cccnc2Oc2ccc3c(c2)OCO3)c(F)c1)C(=O)O`, for which the molecule was called inactive.
Same read-out and setting: then `COCc1nnc(-c2ccc[n+]([O-])c2)n1-c1c(Cl)c(Cl)cc2[nH]c(=O)c(=O)[nH]c12`, with “inactive”.
On the same count and under the same terms, as for `c1ccc2ncccc2c1`, the entry is “inactive”; as for `OC(O)(C(F)C(O)(O)C(F)(F)F)C(F)(F)F`, “inactive”; as for `O=C1CN(N=Cc2ccc([N+](=O)[O-])o2)C(=O)N1`, “inactive”.
`Nc1ccn([C@@H]2O[C@H](CO)[C@@H](O)[C@@H]2O)c(=O)n1`: the molecule was classed as inactive.
As for `CC(C)C(=O)Nc1ccc([N+](=O)[O-])c(C(F)(F)F)c1`, the AC50 was 80.5 µM (active).
As to `COS(C)(=O)=O`, the outcome was inactive.
Still for that read-out and setting: then `NC(N)=O`, with “inactive”; and `CC1(C)C(=O)N(Cl)C(=O)N1Cl`, with “inactive”.
On the same count and under the same terms, as for `O=C(O)c1cccc(C[C@@H]2COc3ccc(OCc4nc5cc(F)ccc5s4)cc3[C@@H]2O)c1`, the entry is “inactive”; as for `O=c1[nH]cnc2c1ncn2[C@H]1CC[C@@H](CO)O1`, “inactive”; as for `NC(=O)N(O)[C@@H]1COc2cc(OCc3ccccc3)ccc21`, “inactive”.
Same read-out and setting: then `c1ccc(C(O[C@@H]2CCCN(CCc3ccc4c(c3)OCO4)C2)c2ccccc2)cc1`, with “inactive”; and `CC(=O)c1ccccc1`, with “inactive”.
As for `O=C(O)[C@H](O)[C@@H](O)C(=O)O`, the molecule was called inactive.
Same read-out and setting: as for `O=C(O)c1ccc2c(c1)nc(C(=O)NC1CCN(C3CC3)CC1)n2Cc1cc(-c2ccc(Cl)s2)on1`, the entry is “inactive”.
Consider `Cc1nccn1-c1ccc(Sc2cccc(C3(C(N)=O)CCOCC3)c2)cc1`, for which the AC50 was 0.782 µM (active).
As to `CCCc1ccccc1`, the outcome was inactive.
Still for that read-out and setting: then `NNC(=O)c1ccncc1`, with “inactive”.
Take `CCCCCCCCCC`: the molecule was classed as inactive.
Still for that read-out and setting: as for `CCCCC(CC)C(=O)OCCOCCOCCOC(=O)C(CC)CCCC` (stereo not given), the entry is “inactive”.
The same measure, in the same setting: then `C[Si](C)(C)C(F)(F)C(F)(F)C(F)(F)F`, with “inactive”.
Regarding `c1ccc2cc3ccccc3cc2c1`, the molecule was called inactive.
On the same count and under the same terms, then `CCN(CC)C(=S)SSC(=S)N(CC)CC`, with “inactive”; and `CNC(C)=O`, with “inactive”.
The same measure, in the same setting: then `CCCCCCCCN(C)C`, with “inactive”; and `C=CCc1cc(S(=O)(=O)c2ccc(O)c(CC=C)c2)ccc1O`, with “inactive”; and `CCCCN1C(=O)[C@@H]([C@H](O)C2CCCCC2)NC(=O)C12CCN(Cc1ccc(Oc3ccc(C(=O)O)cc3)cc1)CC2`, with “inactive”.
Same read-out and setting: then `OCCOCCOCCO`, with “inactive”.
Turning to `OCCC(F)(F)C(F)(F)C(F)(F)C(F)(F)F`, the molecule was called inactive.

For the origin of these results see PubChem BioAssay (EPA / NIEHS).
